Reference: PubChem BioAssay
A number with no mark means an inactive call. For part of these data: Results with a measured potency or affinity are listed apart. Activity calls are given as the source filed them. Unless noted, the rule behind the calls is not given here.

What was measured:
[1] = antimalarial activity against Dd2 strain (AID 2302;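 active = growth inhibition above 50% at the single 2 µM test dose, taken to imply half-maximal potency below 2 µM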;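 note: 0% = DMSO untreated growth and 100% = chloroquine plus artemisinin killed control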); conditions: P. falciparum Dd2 in RBCs, LDH growth readout, 72 h; at 2 µM; active compounds read high
[2] = HepG2 cytotoxicity, primary screen, cytotoxicity control for P. falciparum antimalarial project, cell-based, ATP luminescence (AID 2303;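 active = inhibition above 50%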;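 note: 0% = DMSO wells and 100% = digitonin-killed cells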); conditions: HepG2 viability, 24-48 h, at 10 µM, active compounds read high
[3] = biological target: L-lactate dehydrogenase (Plasmodium falciparum (isolate CDC / Honduras)) (UniProt Q27743); assay: PfLDH activity inhibition – cell lysate, 3D7 strain, counter-screen for P. falciparum growth inhibition project (AID 2304);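 note: 0% = vehicle and 100% = reference inhibitor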; conditions: P. falciparum 3D7 crude extract, LDH APAD/NBT absorbance; at 2 µM; active compounds read high
L-lactate dehydrogenase (Plasmodium falciparum (isolate CDC / Honduras)), sequence (Q27743 whole entry, looked up): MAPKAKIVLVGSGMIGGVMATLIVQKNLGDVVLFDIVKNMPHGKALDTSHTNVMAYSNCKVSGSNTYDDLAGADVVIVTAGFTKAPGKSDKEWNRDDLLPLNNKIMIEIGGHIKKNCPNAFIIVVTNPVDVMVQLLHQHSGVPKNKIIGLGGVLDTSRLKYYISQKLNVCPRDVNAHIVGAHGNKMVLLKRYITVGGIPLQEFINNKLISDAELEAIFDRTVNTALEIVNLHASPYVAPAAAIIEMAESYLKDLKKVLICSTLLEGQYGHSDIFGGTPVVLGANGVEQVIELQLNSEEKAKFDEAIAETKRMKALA

[4] = inhibition of 3D7 malaria parasite growth – strain 3D7 (AID 2306);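 note: 0% = DMSO wells and 100% = chloroquine plus artemisinin control wells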; conditions: P. falciparum 3D7 erythrocytic growth, LDH absorbance, 72 h; at 2 µM; active compounds read high
[5] = biological target: Calcium-dependent protein kinase 1 (Plasmodium falciparum (isolate 3D7)) (UniProt P62344); assay: PfCDPK1 kinase inhibitors, biochemical, TCAMS library (AID 1159585; cut-off not given, nearly all actives have IC50 up to about 0.98 µM;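 note: inhibitors leave more ATP so luminescence rises with inhibition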); conditions: recombinant PfCDPK1, Kinase-Glo ATP depletion luminescence
Calcium-dependent protein kinase 1 (Plasmodium falciparum (isolate 3D7)), sequence (P62344 whole entry, looked up): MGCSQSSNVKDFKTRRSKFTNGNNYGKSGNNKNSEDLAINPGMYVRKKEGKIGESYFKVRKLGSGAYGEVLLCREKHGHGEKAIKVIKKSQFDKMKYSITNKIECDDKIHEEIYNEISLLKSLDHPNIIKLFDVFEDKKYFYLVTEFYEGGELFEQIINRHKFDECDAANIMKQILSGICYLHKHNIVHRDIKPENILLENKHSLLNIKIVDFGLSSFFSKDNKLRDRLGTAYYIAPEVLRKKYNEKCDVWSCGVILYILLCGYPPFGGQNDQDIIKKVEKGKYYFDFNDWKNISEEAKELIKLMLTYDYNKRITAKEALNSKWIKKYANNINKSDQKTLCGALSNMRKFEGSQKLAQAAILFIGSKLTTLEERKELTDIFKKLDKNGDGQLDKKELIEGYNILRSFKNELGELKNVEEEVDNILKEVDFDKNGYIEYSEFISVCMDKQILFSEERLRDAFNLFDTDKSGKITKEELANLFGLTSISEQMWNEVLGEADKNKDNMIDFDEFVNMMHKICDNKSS

[6] = biological target: Plasmodium falciparum protein kinase 6 (PK6, PF3D7_1337100) (UniProt Q8IDW1); assay: PfPK6 kinase inhibitors, biochemical, TCAMS library (AID 1159586); conditions: recombinant PfPK6, Kinase-Glo ATP depletion luminescence
Plasmodium falciparum protein kinase 6 (PK6, PF3D7_1337100), sequence (Q8IDW1 1-305): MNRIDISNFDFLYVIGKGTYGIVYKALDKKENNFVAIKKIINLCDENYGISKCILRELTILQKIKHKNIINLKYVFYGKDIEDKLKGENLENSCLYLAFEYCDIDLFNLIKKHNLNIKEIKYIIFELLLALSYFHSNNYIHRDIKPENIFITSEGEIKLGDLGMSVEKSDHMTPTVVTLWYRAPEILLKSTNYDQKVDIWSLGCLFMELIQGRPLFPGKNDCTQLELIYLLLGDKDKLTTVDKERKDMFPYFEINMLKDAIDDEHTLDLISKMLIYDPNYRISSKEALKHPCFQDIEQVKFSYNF

[7] = biological target: Protein kinase 7 (PK7), Plasmodium falciparum 3D7 (PF3D7_0213400) (UniProt Q7YTF7); assay: inhibition of Plasmodium PK7 catalytic activity – biochemical, TCAMS antimalarial set, Kinase-Glo luminescence (AID 1159587); conditions: recombinant PfPK7, Kinase-Glo ATP depletion luminescence
Protein kinase 7 (PK7), Plasmodium falciparum 3D7 (PF3D7_0213400), sequence (Q7YTF7 1-343): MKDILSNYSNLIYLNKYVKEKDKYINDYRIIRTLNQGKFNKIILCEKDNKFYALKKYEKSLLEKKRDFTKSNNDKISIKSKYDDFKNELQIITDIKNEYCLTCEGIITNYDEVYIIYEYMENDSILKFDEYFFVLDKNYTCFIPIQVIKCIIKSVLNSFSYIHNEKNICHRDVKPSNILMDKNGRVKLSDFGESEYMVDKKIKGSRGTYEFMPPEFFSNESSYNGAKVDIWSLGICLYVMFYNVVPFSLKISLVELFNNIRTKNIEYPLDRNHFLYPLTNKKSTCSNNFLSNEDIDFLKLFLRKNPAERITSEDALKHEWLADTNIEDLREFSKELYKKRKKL

[8] = biological target: Calcium-dependent protein kinase 4 (Plasmodium falciparum (isolate 3D7)) (UniProt Q8IBS5); assay: PfCDPK4 kinase inhibitors, biochemical, TCAMS library (AID 1159588; cut-off not given, nearly all actives have IC50 up to about 0.91 µM); conditions: recombinant PfCDPK4, Kinase-Glo ATP depletion luminescence
Calcium-dependent protein kinase 4 (Plasmodium falciparum (isolate 3D7)), sequence (Q8IBS5 whole entry, looked up): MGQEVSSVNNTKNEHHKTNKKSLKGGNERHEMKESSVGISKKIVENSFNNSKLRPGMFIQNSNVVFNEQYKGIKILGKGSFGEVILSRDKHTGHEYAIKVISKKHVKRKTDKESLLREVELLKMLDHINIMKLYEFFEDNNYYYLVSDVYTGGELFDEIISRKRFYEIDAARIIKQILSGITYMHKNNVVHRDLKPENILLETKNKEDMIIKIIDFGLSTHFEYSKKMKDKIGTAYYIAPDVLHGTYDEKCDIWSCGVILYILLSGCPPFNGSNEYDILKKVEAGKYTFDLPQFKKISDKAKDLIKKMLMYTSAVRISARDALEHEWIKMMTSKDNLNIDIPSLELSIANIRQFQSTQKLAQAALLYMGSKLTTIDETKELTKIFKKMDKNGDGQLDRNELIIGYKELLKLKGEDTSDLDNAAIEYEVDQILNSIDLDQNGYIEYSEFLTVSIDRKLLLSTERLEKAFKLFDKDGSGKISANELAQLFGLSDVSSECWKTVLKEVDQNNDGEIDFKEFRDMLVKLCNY

Structure (SMILES)	growth inhibition [1]	inhibition [2]	inhibition [3] [%]	growth inhibition [4]	outcome [5]	outcome [6]	outcome [7]	outcome [8]
O=[N+]([O-])c1cccc(CNCC2CCN(Cc3ccc(O)cc3)CC2)c1	5%	8%	1	98% (active)	inactive	inactive	inactive	inactive
O=C(/C=C/c1ccc(Cl)c(Cl)c1)NCCCCCN1CCC(NC(=O)Nc2ccc3c(c2)OCO3)CC1	5%	12%	6	103% (active)	inactive	inactive	inactive	inactive
Cc1cc(N[C@@H](Cc2ccccc2)C(=O)NCCc2ccccc2)nc(NCC2CCCCC2)n1	95% (active)	24%	-2	101% (active)	inactive	inactive	inactive	inactive
CC(C)c1ccc(C=CC(=O)N2CCC(CCN3CCC(c4c[nH]c5ccccc45)CC3)CC2)cc1	11%	85% (active)	4	93% (active)	inactive	inactive	inactive	inactive
CC[C@H](C)CNC(=O)c1ccnc(-c2ccc(CNC3Cc4ccccc4C3)cc2)c1	87% (active)	18%	-3	102% (active)	inactive	inactive	inactive	inactive
CC(C)C(=O)NC(c1ccc(N(C)C)cc1)c1cc(Cl)c2cccnc2c1O (configuration not stated)	64% (active)	61% (active)	2	87% (active)	inactive	inactive	inactive	inactive
Cc1cc2nc(-c3cc(Br)ccc3O)c(-c3cc(Br)ccc3O)nc2cc1C	12%	2%	-1	96% (active)	inactive	inactive	inactive	inactive
CC(C)c1ccc(NC(=O)c2cccc(CN3CCCN(Cc4cccc(C#N)c4)CC3)c2)cc1	15%	48%	-5	93% (active)	inactive	inactive	inactive	inactive
O=C(c1ccc(-c2ccc(-c3nc4ccc(C(F)(F)F)cc4[nH]3)s2)cc1)N1CCN(CCc2ccccc2)CC1	60% (active)	23%	-5	98% (active)	inactive	inactive	inactive	inactive
CC(C)Oc1cc(-c2ccc(S(C)(=O)=O)cc2)nc(N(Cc2cccc(F)c2F)Cc2cccc(F)c2F)n1	99% (active)	10%	4	101% (active)	inactive	inactive	inactive	inactive
O=C(/C=C/c1ccc(Cl)c(Cl)c1)NCCCCCN1CCN(C(=O)Nc2ccc(C(F)(F)F)cc2)CC1	-1%	26%	-5	99% (active)	inactive	inactive	inactive	inactive
CCN(CC)CCNc1ccnc2c3ccccc3n(C)c12	99% (active)	14%	-4	101% (active)	inactive	inactive	inactive	inactive
O=C(/C=C/c1ccc(Cl)c(Cl)c1)NCCCCCN1CCC(CCNC(=O)/C=C/c2ccc(Cl)c(Cl)c2)CC1	56% (active)	68% (active)	-5	101% (active)	inactive	inactive	inactive	inactive
COc1ccc(Nc2nccc(N3CCC(NC(=O)Nc4ccc5c(c4)OCO5)C3)n2)cc1 (configuration not stated)	57% (active)	27%	-2	98% (active)	inactive	inactive	inactive	inactive
COc1c(C2CCN(CCCCNC(=O)c3ccc(-c4ccc(Cl)cc4)cn3)CC2)ccc2c1CCCC2	14%	100% (active)	-3	93% (active)	inactive	inactive	inactive	inactive
CC1CCN(c2nc(C(=O)NCCc3ccc(Cl)c(Cl)c3)c(C(C)C)s2)CC1	38%	-3%	3	88% (active)	inactive	inactive	inactive	inactive
O=C(COc1ccc(Cl)c(Cl)c1)NCCCCCN1CCCN(C(=O)Nc2ccc(Cl)c(Cl)c2)CC1	7%	29%	3	93% (active)	inactive	inactive	inactive	inactive
CC(=O)c1ccc(NC(=O)C2c3ccccc3C(=O)N(CC(C)C)C2c2cccs2)cc1 (configuration not stated)	51% (active)	13%	-1	99% (active)	inactive	inactive	inactive	inactive
CN(C)Cc1ccc2nc(-c3cccc(Cc4cc(Cl)ccc4OCc4ccc(Cl)cc4F)n3)[nH]c2c1	26%	43%	1	93% (active)	inactive	inactive	inactive	inactive
COC(=O)[C@@H](NC(=O)[C@@H](Nc1ccc(C#N)c2ccccc12)C(C)(C)C)c1ccc(O)cc1	74% (active)	-4%	1	101% (active)	inactive	inactive	inactive	inactive

Structure (SMILES)	growth inhibition [1]	inhibition [2]	inhibition [3] [%]	growth inhibition [4]	outcome [5]	outcome [6]	outcome [7]	outcome [8]
CCCCCCCCNCC(O)c1cc(-c2ccc(Cl)cc2)nc2cc(C)ccc12 (configuration not stated)	99% (active)	0%	-2	99% (active)	inactive	inactive	inactive	inactive
Cc1cc(N[C@@H](Cc2ccccc2)C(=O)NCc2cccs2)nc(Nc2ccccc2)n1	36%	3%	-2	96% (active)	inactive	inactive	inactive	inactive
FC(F)(F)c1ccc2nc(-c3ccc(-c4ccc(CNCC5CCCO5)cc4)s3)[nH]c2c1 (configuration not stated)	98% (active)	47%	-6	101% (active)	inactive	inactive	inactive	inactive
Fc1ccc(CN2CCN(c3ncnc4cc(-c5ccccc5)sc34)CC2)cc1	82% (active)	7%	4	82% (active)	inactive	inactive	inactive	inactive
Cc1ccc(S(C)(=O)=O)cc1/C=C/C(=O)O	1%	-7%	4	96% (active)	inactive	inactive	inactive	inactive
O=C(Nc1cc(C(F)(F)F)ccc1N1CCOCC1)C(Cl)(Cl)Cl	100% (active)	-5%	5	100% (active)	inactive	inactive	inactive	inactive
CCCCOc1ccc(C(=O)C(CCC(CNC(C)(C)C)C(=O)c2ccc(OCCCC)cc2)CNC(C)(C)C)cc1 (configuration not stated)	92% (active)	100% (active)	1	94% (active)	inactive	inactive	inactive	inactive
O=C(/C=C/c1ccccc1F)NC1CCC(CCN2CCc3ccc(-c4cccnc4)cc3CC2)CC1 (configuration not stated)	5%	34%	-4	92% (active)	inactive	inactive	inactive	inactive
O=C(CCc1cnc[nH]1)Nc1cccc(-c2ccc(-c3nc4ccccc4[nH]3)cc2)c1	60% (active)	24%	1	100% (active)	inactive	inactive	inactive	inactive
Cc1nc2ccc(NC(=O)c3cc(S(=O)(=O)N(C)C)ccc3Cl)cc2s1	77% (active)	20%	-2	91% (active)	inactive	inactive	inactive	inactive
Cc1c(C)c2c(c(C)c1O)CC[C@](C)(C(=O)N1CCC(CCN3CCC(c4c[nH]c5ccccc45)CC3)CC1)O2	74% (active)	31%	0	99% (active)	inactive	inactive	inactive	inactive
OC(CNc1ccnc(Nc2ccc(Cl)cc2)n1)c1ccc(C(F)(F)F)cc1 (configuration not stated)	94% (active)	-2%	-6	101% (active)	inactive	inactive	inactive	inactive
Fc1ccc2[nH]c(-c3ccccc3)nc2c1CN1CCC(N2CCCC2)CC1	30%	2%	-2	100% (active)	inactive	inactive	inactive	inactive
Cc1nc(-c2nc(N3CCC(O)CC3)ncc2-c2ccsc2)sc1C	35%	6%	-2	83% (active)	inactive	inactive	inactive	inactive
Cc1cccc2[nH]c(-c3cccc(-c4ccc(NC(=O)C(C)CN(C)C)cc4)c3)nc12 (configuration not stated)	100% (active)	29%	-3	101% (active)	inactive	inactive	inactive	inactive
COc1ccccc1C(=O)Nc1ccc(Nc2nc(C)cc(N3CCOCC3)n2)cc1	22%	28%	-3	98% (active)	inactive	inactive	inactive	inactive
O=C(/C=C/c1ccc2ccccc2c1)NCC1(c2ccc(-c3ccccc3)cc2)CCOCC1	34%	9%	0	95% (active)	inactive	inactive	inactive	inactive
COc1ccc2nccc([C@@H](O)CN3CCC(NC(=O)/C=C/c4cc(F)cc(Br)c4)CC3)c2c1	50% (active)	24%	7	95% (active)	inactive	inactive	inactive	inactive
COc1cc2nc(Nc3ccc4c(cnn4Cc4ccccc4)c3)nc(Nc3ccc4c(cnn4Cc4ccccc4)c3)c2cc1OC	100% (active)	4%	7	99% (active)	inactive	inactive	inactive	inactive
